“And” between values parts separate entries of the source, which are not always exact repeats. Identical values can stand only once. This is part of a sample that, as a whole, favours compounds with a hit. Of some 79,000 tested, about 15% had one in any assay. The source holds several records for some structures; these can differ, active in one and inactive in another. The source made the active and inactive calls. Rule as the data show it: active = growth inhibition above about 70%; inactive = the rest.
What was measured:
[1] = NCI Yeast Anticancer Drug Screen. Data for the rad52 strain (AID 147);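 also: 0% = growth of vehicle-treated control cultures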; conditions: S. cerevisiae rad52 mutant growth inhibition, stronger effect = higher value
Procedure, shortened: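 Yeast strain carrying a DNA damage repair alteration was exposed to test compounds. Growth inhibition was measured relative to vehicle-treated controls.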

[2] = NCI Yeast Anticancer Drug Screen. Data for the wt1 strain (AID 149);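 also: 0% = growth of vehicle-treated wt1 cultures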; conditions: S. cerevisiae wt1 strain (SPY 50644) growth inhibition, stronger effect = higher value
Procedure, shortened: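 Vehicle-normalised growth inhibition; strain wt1; compound exposure.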

[3] = NCI Yeast Anticancer Drug Screen. Data for the rad50EPP+ strain (AID 151);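 also: 0% = growth of vehicle-treated control cultures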; conditions: S. cerevisiae rad50 mutant strain, stronger effect = higher value
Procedure, shortened: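 Yeast strain carrying rad50 alteration (rad50EPP+) exposed to compounds; growth inhibition measured relative to vehicle-treated controls.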

[4] = NCI Yeast Anticancer Drug Screen. Data for the mgt1 strain (AID 153); conditions: S. cerevisiae mgt1 mutant growth inhibition, stronger effect = higher value
Procedure, shortened: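 Yeast mgt1 strain (DNA repair/cell-cycle alteration panel) exposed to compounds; growth inhibition measured relative to vehicle-treated controls.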

[5] = NCI Yeast Anticancer Drug Screen. Data for the rad50 strain (AID 155);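 also: 0% = growth of vehicle-only cultures of the same strain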; conditions: S. cerevisiae rad50 strain growth inhibition, stronger effect = higher value
Procedure, shortened: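 A DNA repair-deficient yeast mutant serves as the test organism; compound-induced growth inhibition is calculated against vehicle-treated cells.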

[6] = NCI Yeast Anticancer Drug Screen. Data for the mec2-1 strain (AID 157); conditions: S. cerevisiae mec2-1 strain, stronger effect = higher value
Procedure, shortened: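 mec2-1 yeast strain, carrying an alteration in DNA damage repair or cell cycle control, was exposed to compounds; growth inhibition was measured relative to vehicle-treated controls.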

[7] = NCI Yeast Anticancer Drug Screen. Data for the rad14 strain (AID 159);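 also: 0% = growth of vehicle-treated control cultures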; conditions: S. cerevisiae rad14 strain growth inhibition, stronger effect = higher value
Procedure, shortened: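 Vehicle-treated cultures served as the baseline for growth inhibition of a DNA repair-mutant yeast strain exposed to each compound.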

[8] = NCI Yeast Anticancer Drug Screen. Data for the sgs1 mgt1 strain (AID 161);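 also: 0% = growth of cultures given vehicle only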; conditions: S. cerevisiae sgs1 mgt1 strain, stronger effect = higher value
Procedure, shortened: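 Growth of a repair-deficient yeast mutant was monitored after compound treatment and expressed as inhibition relative to vehicle-treated cultures.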

[9] = NCI Yeast Anticancer Drug Screen. Data for the CLN2oe strain (AID 163);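 also: 0% = growth of vehicle-only control cultures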; conditions: S. cerevisiae CLN2oe strain, stronger effect = higher value
Procedure, shortened: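 Yeast cells carrying a defined cell-cycle control alteration were exposed to test compounds. Growth inhibition was scored against vehicle-treated control cultures.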

[10] = NCI Yeast Anticancer Drug Screen. Data for the cln2 rad14 strain (AID 165);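 also: 0% = growth equal to vehicle treated cultures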; conditions: S. cerevisiae cln2 rad14 strain, stronger effect = higher value
Procedure, shortened: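 Yeast carrying cln2 and rad14 alterations (cell cycle control and DNA damage repair) were exposed to compounds. Growth inhibition was measured against vehicle-treated controls.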

[11] = NCI Yeast Anticancer Drug Screen. Data for the bub3 strain (AID 167); conditions: S. cerevisiae bub3 mutant strain, stronger effect = higher value
Procedure, shortened: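 Inhibition values come from growth of compound-treated mutant yeast normalised to vehicle-treated controls.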

[12] = NCI Yeast Anticancer Drug Screen. Data for the wt2 strain (AID 169);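 also: 0% = growth of vehicle-treated yeast cultures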; conditions: S. cerevisiae wt2 strain growth inhibition, stronger effect = higher value
Procedure, shortened: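 Yeast cells were exposed to test compounds, and growth inhibition was measured relative to vehicle-treated controls.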

[13] = NCI Yeast Anticancer Drug Screen. Data for the mlh1 strain (AID 171);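 also: 0% = growth of vehicle-treated control cultures of the same strain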; conditions: S. cerevisiae mlh1 strain growth inhibition, stronger effect = higher value
Procedure, shortened: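 Yeast carrying a defined genetic alteration in DNA damage repair or cell cycle control were exposed to test compounds. Growth inhibition was measured relative to vehicle-treated controls.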

[14] = NCI Yeast Anticancer Drug Screen. Data for the sgs1 strain (AID 173);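 also: 0% = growth of vehicle-only control cultures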; conditions: S. cerevisiae sgs1 mutant, stronger effect = higher value
Procedure, shortened: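 Yeast mutant strains carrying defined defects in DNA damage repair or cell cycle control were exposed to test compounds. Growth inhibition was scored against vehicle-treated controls.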

[15] = NCI Yeast Anticancer Drug Screen. Data for the mlh1 rad18 strain (AID 175); conditions: S. cerevisiae mlh1 rad18 strain growth inhibition, stronger effect = higher value
Procedure, shortened: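 Growth inhibition of the yeast strain was measured after compound exposure and expressed relative to vehicle-treated controls. The strain carries defined defects in DNA damage repair.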

[16] = NCI Yeast Anticancer Drug Screen. Data for the rad18 strain (AID 177); conditions: S. cerevisiae rad18 mutant growth inhibition, stronger effect = higher value
Procedure, shortened: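 Yeast carrying a defined DNA damage repair alteration were exposed to compounds. Growth inhibition was expressed relative to vehicle-treated controls.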

[17] = at 5.0 µM (retest, dose inferred, filed as 0.5)
[18] = at 50.0 µM (retest, dose inferred, filed as 5.0)

Measured: growth inhibition

C[C@@](O)(/C=C/[C@H]1CC=CC(=O)O1)[C@@H](C[C@@H](O)\C=C/C=C\C=C\CO)OP(=O)(O)O
active: [1]; at 100.0 µM 90% | [2]; at 100.0 µM 81% | [4]; at 100.0 µM 86% | [5]; at 100.0 µM 92% | [6]; at 100.0 µM 84% | [7]; at 100.0 µM 94% | [8]; at 50.0 µM 73% | [9]; at 100.0 µM 82% | [11]; at 33.0 µM 86% | [11]; [18] 91% | [11]; at 50.0 µM 86.1% | [11]; at 100.0 µM 93% | [12]; at 100.0 µM 88% | [13]; at 100.0 µM 88% | [14]; at 100.0 µM 90% | [16]; at 100.0 µM 84%
inactive: [1]; at 1.2 µM 26% | [1]; at 3.7 µM 22% | [1]; at 11.0 µM 37% | [1]; at 33.0 µM 66% | [2]; at 1.2 µM 18% | [2]; at 3.7 µM 13% | [2]; at 11.0 µM 15% | [2]; at 33.0 µM 35% | [3]; at 1.2 µM 18% | [3]; at 3.7 µM 15% | [3]; at 11.0 µM 17% | [3]; at 33.0 µM 25% | [3]; at 100.0 µM 33% | [4]; at 1.2 µM 33% | [4]; at 3.7 µM 28% | [4]; at 11.0 µM 33% | [4]; at 33.0 µM 51% | [5]; at 1.2 µM 27% | [5]; at 3.7 µM 30% | [5]; [17] 1% | [5]; at 11.0 µM 41% | [5]; at 33.0 µM 62% | [5]; [18] 53% | [5]; at 50.0 µM 67.2% | [6]; at 1.2 µM 9% | [6]; at 3.7 µM 22% | [6]; [17] -2% | [6]; at 11.0 µM 25% | [6]; at 33.0 µM 46% | [6]; [18] 34% | [6]; at 50.0 µM 50.6% | [7]; at 1.2 µM 9% | [7]; at 3.7 µM 13% | [7]; at 11.0 µM 11% | [7]; at 33.0 µM 50% | [8]; [17] 17% | [8]; [18] 60% | [9]; at 1.2 µM 46% | [9]; at 3.7 µM 26% | [9]; at 11.0 µM 25% | [9]; at 33.0 µM 54% | [10]; [17] 5% | [10]; [18] 17% | [10]; at 50.0 µM 42.6% | [11]; at 1.2 µM 29% | [11]; at 3.7 µM 45% | [11]; [17] 34% | [11]; at 11.0 µM 63% | [12]; at 1.2 µM 4% | [12]; at 3.7 µM 19% | [12]; at 11.0 µM 20% | [12]; at 33.0 µM 39% | [13]; at 1.2 µM 21% | [13]; at 3.7 µM 20% | [13]; at 11.0 µM 34% | [13]; at 33.0 µM 61% | [14]; at 1.2 µM 33% | [14]; at 3.7 µM 32% | [14]; at 11.0 µM 42% | [14]; at 33.0 µM 59% | [15]; [17] -2% | [15]; [18] 48% | [15]; at 50.0 µM 19.3% | [16]; at 1.2 µM 40% | [16]; at 3.7 µM 34% | [16]; at 11.0 µM 41% | [16]; at 33.0 µM 54%

Cc1cc(N(CCOS(C)(=O)=O)CCOS(C)(=O)=O)ccc1C=Nc1ccc(-c2csc(-c3ccccc3)n2)c(Cl)c1
-19% (inactive) and 95% (active): [11]; [18]
active: [1]; at 11.0 µM 90% | [1]; at 33.0 µM 96% | [1]; at 100.0 µM 84% | [2]; at 33.0 µM 98% | [2]; at 100.0 µM 92% | [3]; at 100.0 µM 85% | [4]; at 11.0 µM 81% | [4]; at 33.0 µM 98% | [4]; at 100.0 µM 92% | [5]; at 11.0 µM 78% | [5]; at 33.0 µM 96% | [5]; [18] 96% and 94% | [5]; at 50.0 µM 93.2% | [5]; at 100.0 µM 91% | [6]; at 11.0 µM 85% | [6]; at 33.0 µM 97% | [6]; [18] 97% | [6]; at 50.0 µM 97.1% | [6]; at 100.0 µM 92% | [7]; at 11.0 µM 91% | [7]; at 33.0 µM 97% | [7]; at 100.0 µM 91% | [8]; at 50.0 µM 82.8% and 96.2% | [9]; at 11.0 µM 79% | [9]; at 33.0 µM 98% | [9]; at 100.0 µM 92% | [10]; at 50.0 µM 82.8% and 92.5% | [11]; at 11.0 µM 76% | [11]; at 33.0 µM 97% | [11]; at 50.0 µM 81.4% and 94% | [11]; at 100.0 µM 92% | [12]; at 11.0 µM 72% | [12]; at 33.0 µM 97% | [12]; at 100.0 µM 92% | [13]; at 11.0 µM 80% | [13]; at 33.0 µM 97% | [13]; at 100.0 µM 90% | [14]; at 11.0 µM 82% | [14]; at 33.0 µM 97% | [14]; at 100.0 µM 92% | [15]; [18] 95% and 96% | [15]; at 50.0 µM 95.2% | [16]; at 3.7 µM 83% | [16]; at 11.0 µM 94% | [16]; at 33.0 µM 97% | [16]; at 100.0 µM 89%
-5% (inactive) and 95% (active): [10]; [18]
5% (inactive) and 97% (active): [8]; [18]
inactive: [1]; at 1.2 µM 14% | [1]; at 3.7 µM 57% | [2]; at 1.2 µM -26% | [2]; at 3.7 µM -8% | [2]; at 11.0 µM 56% | [3]; at 1.2 µM 3% | [3]; at 3.7 µM -1% | [3]; at 11.0 µM 13% | [3]; at 33.0 µM 62% | [4]; at 1.2 µM 13% | [4]; at 3.7 µM 43% | [5]; at 1.2 µM 2% | [5]; at 3.7 µM 28% | [5]; [17] 53% and 4% | [6]; at 1.2 µM -2% | [6]; at 3.7 µM 30% | [6]; [17] 51% and -1% | [7]; at 1.2 µM 4% | [7]; at 3.7 µM 53% | [8]; [17] 20% and 8% | [9]; at 1.2 µM 36% | [9]; at 3.7 µM 37% | [10]; [17] 29% and -6% | [11]; at 1.2 µM 0% | [11]; at 3.7 µM 20% | [11]; [17] 18% and 0% | [12]; at 1.2 µM -4% | [12]; at 3.7 µM 4% | [13]; at 1.2 µM -1% | [13]; at 3.7 µM 25% | [14]; at 1.2 µM 10% | [14]; at 3.7 µM 22% | [16]; at 1.2 µM 58%
86% (active) and 5% (inactive): [15]; [17]
